This is a sample that favours compounds with a hit; in the whole collection about 1.3% have one here.
Fam108B inh: Fam108B inhibition, counter-screen for RBBP9 inhibitors; recombinant Fam108B, FP-Rh probe fluorescence polarization; 0.33% of 300,000 active; AID 1947; inhibition, % at 9.51 µM;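 active means inhibition above the screen mean inhibition plus 3 SD, computed separately per campaign, cut at about 18% in these data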;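 further: inhibitors lower polarization as less probe binds the enzyme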
LYPLA2 counter: blocks human lysophospholipase 2, a PME1 counter-screen; 0.38% of 320,000 active; O95372; recombinant LYPLA2, FP-Rh probe fluorescence polarization; inhibition, % at 5.9 µM;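 active means inhibition above the screen-wide mean plus 3 SD, limit set per campaign, cut at about 26% in these data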;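 further: 0% = LYPLA2 with DMSO and 100% = wells lacking LYPLA2 enzyme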
PME-1 primary: blocks human protein phosphatase methylesterase 1; Q9Y570; recombinant PME-1, FP-Rh probe fluorescence polarization; inhibition, % at 5.9 µM; 0.53% of 320,000 active; AID 2130;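 active means inhibition above the campaign mean of all compounds plus 3 SD, cut at about 26% in these data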;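 further: competitive labeling of PME-1 active site by serine hydrolase directed probe; 0% = PME-1 with DMSO and 100% = wells lacking PME-1 enzyme; inhibitors block probe labeling so polarization falls and inhibition rises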
Target sequence (Q9Y570 whole entry, looked up): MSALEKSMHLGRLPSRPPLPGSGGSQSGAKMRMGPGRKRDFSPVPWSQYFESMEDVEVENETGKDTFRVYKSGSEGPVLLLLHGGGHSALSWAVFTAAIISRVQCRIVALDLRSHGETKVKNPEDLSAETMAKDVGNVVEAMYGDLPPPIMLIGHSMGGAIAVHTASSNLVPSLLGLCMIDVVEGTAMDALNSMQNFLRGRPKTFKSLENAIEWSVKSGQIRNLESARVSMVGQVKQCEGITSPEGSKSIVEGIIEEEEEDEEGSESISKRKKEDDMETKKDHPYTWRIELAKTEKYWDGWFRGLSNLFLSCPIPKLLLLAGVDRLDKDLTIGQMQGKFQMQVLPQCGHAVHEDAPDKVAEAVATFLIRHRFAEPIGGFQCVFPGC
LYPLA1 inh: blocks human lysophospholipase 1, a PME1 counter-screen; O75608; recombinant LYPLA1, FP-Rh probe fluorescence polarization; inhibition, % at 5.9 µM; 0.16% of 320,000 active;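 active means inhibition above the mean of all tested compounds plus 3 SD, set per campaign, cut at about 14% in these data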;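 further: inhibitors block serine hydrolase probe labeling of LYPLA1 so polarization falls; 0% = enzyme with DMSO and 100% = wells lacking LYPLA1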
Target sequence (O75608 whole entry, looked up): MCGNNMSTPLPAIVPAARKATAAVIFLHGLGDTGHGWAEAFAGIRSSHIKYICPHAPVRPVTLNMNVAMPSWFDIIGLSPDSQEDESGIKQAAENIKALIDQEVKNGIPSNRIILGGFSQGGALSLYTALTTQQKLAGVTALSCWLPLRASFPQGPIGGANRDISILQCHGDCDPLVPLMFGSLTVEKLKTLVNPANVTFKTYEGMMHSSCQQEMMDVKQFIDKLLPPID
PREPL inhibitor: human PREPL enzyme inhibition; recombinant PREPL, fluorescence polarization activity-based probe; inhibition, % at 5.96 µM; 0.68% of 320,000 active; AID 2751; in the data active means inhibition above about 43%;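 further: 0% = enzyme with DMSO and 100% = wells lacking enzyme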
LYPLA2 confirm: LYPLA2 (human) inhibition, confirmation counter-screen. shares compounds with LYPLA2 counter. recombinant LYPLA2, FP-Rh probe fluorescence polarization. inhibition, % at 5.9 µM. 72% of 1,100 active;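 active means mean inhibition across replicates above the hit cutoff set in the primary screen, cut at about 26% in these data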;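 further: blocked labeling of the enzyme by serine hydrolase FP-Rh probe lowers polarization; 0% = enzyme with DMSO and 100% = wells lacking LYPLA2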
LYPLA2 gel ABPP: LYPLA2 (human) inhibition, late stage results. rhLYPLA2 in mouse brain proteome, gel ABPP FP-Rh. shares compounds with LYPLA2 counter. 30% of 150 active. inhibition, % at 20 µM;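 active means inhibition of LYPLA2 enzyme probe labeling above about 50%, limit read from the data; inactive means inhibition below that limit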;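 further: loss of FP-Rh probe labeling of the LYPLA2 gel band measured as band density; 0% = DMSO only control band and 100% = blank gel background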
* marks the source's active call; other numbers are inactive results.

Results for COc1ccc(N(CC(=O)NCCC2=CCCCC2)S(=O)(=O)c2ccccc2)c(OC)c1 ?
Fam108B inh: 1; LYPLA2 counter: 0; PME-1 primary: 0; LYPLA1 inh: 0; PREPL inhibitor: -7

Results for COc1ccc(N2CCN(C(=O)CCCOc3cc(=O)n(C)c4ccccc34)CC2)cc1 ?
Fam108B inh: 0; LYPLA2 counter: 31*; PME-1 primary: -3; LYPLA1 inh: 1; PREPL inhibitor: 15; LYPLA2 confirm: 33*

Results for Cc1ccccc1OCC(=O)Nc1ccc(N2CCN(S(C)(=O)=O)CC2)cc1 ?
Fam108B inh: 2; LYPLA2 counter: 9; PME-1 primary: 1; LYPLA1 inh: 3; PREPL inhibitor: 22

What do the screens show for `O=C(NCc1ccccc1)C1=C[C@H](c2coc3ccccc3c2=O)C[C@H](OCc2ccc(CO)cc2)O1`?
Fam108B inh: 8; LYPLA2 counter: -4; PME-1 primary: 2; LYPLA1 inh: -4; PREPL inhibitor: 11

What do the screens show for `CCc1cc(C(=O)N2CCCC(N3CCN(c4cccc(C(F)(F)F)c4)CC3)C2)n(C)n1` (stereo not drawn)?
Fam108B inh: -2; LYPLA2 counter: 81*; PME-1 primary: -3; LYPLA1 inh: 11; PREPL inhibitor: 18; LYPLA2 confirm: 74*; LYPLA2 gel ABPP: 43

What do the screens show for `CCCCCCCOc1ccc(OC(=O)c2ccncc2)cc1`?
Fam108B inh: 2; LYPLA2 counter: 32*; PME-1 primary: 0; LYPLA1 inh: 3; PREPL inhibitor: 2; LYPLA2 confirm: 49*

How did COc1ccc(OCCN2C(=O)c3ccccc3C2=O)c([N+](=O)[O-])c1 do in these assays?
Fam108B inh: 1; LYPLA2 counter: -3; PME-1 primary: 5; LYPLA1 inh: -7; PREPL inhibitor: 6

Results for CCN(CC)S(=O)(=O)c1ccc(N2CCOCC2)c(NC(=O)CNCCc2ccccc2)c1 ?
Fam108B inh: 0; LYPLA2 counter: 53*; PME-1 primary: 6; LYPLA1 inh: 0; PREPL inhibitor: 14; LYPLA2 confirm: 58*; LYPLA2 gel ABPP: 16

What do the screens show for `CCC(OCC(O)CN1CCN(CCN2C(=O)c3cccc4cccc(c34)C2=O)CC1)c1ccccc1` (stereo not drawn)?
Fam108B inh: 2; LYPLA2 counter: 45*; PME-1 primary: -9; LYPLA1 inh: 3; PREPL inhibitor: -11; LYPLA2 confirm: 46*

What do the screens show for `Cc1ccc(OCC(=O)OCC(=O)c2ccccc2)cc1C`?
Fam108B inh: 1; LYPLA2 counter: 29*; PME-1 primary: 4; LYPLA1 inh: 2; PREPL inhibitor: 13; LYPLA2 confirm: 2

What do the screens show for `Cc1nc(Nc2ccc(F)cc2)nc(Nc2ccc(F)cc2)c1[N+](=O)[O-]`?
Fam108B inh: -16; LYPLA2 counter: -5; PME-1 primary: -6; LYPLA1 inh: -3; PREPL inhibitor: -11

What do the screens show for `Cc1cc(C)n(Cc2ccc(C(=O)N/N=C/c3ccc(-c4ccc([N+](=O)[O-])cc4)o3)o2)n1`?
Fam108B inh: 6; LYPLA2 counter: 28*; PME-1 primary: 1; LYPLA1 inh: 5; PREPL inhibitor: 17; LYPLA2 confirm: 27*

Results for C=CCN1C(=O)N(c2ccccc2)C(=O)C1CC(=O)Nc1ccc(OC)cc1 (stereo not drawn) ?
Fam108B inh: -2; LYPLA2 counter: 2; PME-1 primary: -2; LYPLA1 inh: 1; PREPL inhibitor: 9

Results for CCOC(=O)C(Cc1ccccc1)C(=O)Nc1nccs1 (stereo not drawn) ?
Fam108B inh: 10; LYPLA2 counter: 5; PME-1 primary: 1; LYPLA1 inh: 4; PREPL inhibitor: 0

How did CC(C)(C)c1ccc(C(=O)N2CCC(NC(=O)c3ccccc3)CC2)cc1 do in these assays?
Fam108B inh: 1; LYPLA2 counter: 39*; PME-1 primary: -3; LYPLA1 inh: -2; PREPL inhibitor: 8; LYPLA2 confirm: 37*

How did O=S(=O)(Nc1ccc2c(c1)OCCO2)c1cnc[nH]1 do in these assays?
Fam108B inh: 2; LYPLA2 counter: 11; PME-1 primary: -7; LYPLA1 inh: 0; PREPL inhibitor: 6

What do the screens show for `CC(=O)c1ccc(N2CCN(C(=O)C3CCN(S(=O)(=O)c4ccc5c(c4)CC(C)N5C(C)=O)CC3)CC2)cc1` (stereo not drawn)?
Fam108B inh: -8; LYPLA2 counter: 74*; PME-1 primary: 2; LYPLA1 inh: 1; PREPL inhibitor: 3; LYPLA2 confirm: 73*; LYPLA2 gel ABPP: 64*

Results for C/C(=N\OC(=O)c1ccccc1)c1cc(-c2ccc(Cl)cc2)no1 ?
Fam108B inh: 1; LYPLA2 counter: 5; PME-1 primary: -6; LYPLA1 inh: 0; PREPL inhibitor: 4

What do the screens show for `CC(C)(C)OC(=O)NC(CCCCNC=O)C(=O)O` (stereo not drawn)?
Fam108B inh: 3; LYPLA2 counter: 81*; PME-1 primary: 3; LYPLA1 inh: 9; PREPL inhibitor: 0; LYPLA2 confirm: 3

How did Nc1cccc(Oc2ccc([N+](=O)[O-])cc2)c1 do in these assays?
Fam108B inh: -7; LYPLA2 counter: 32*; PME-1 primary: -5; LYPLA1 inh: 3; PREPL inhibitor: -12; LYPLA2 confirm: 35*

Results for NC(=O)CC(NC(=O)c1ccc(Br)cc1)c1ccc(N2CCN(c3ccccn3)CC2)c([N+](=O)[O-])c1 (stereo not drawn) ?
Fam108B inh: -3; LYPLA2 counter: 50*; PME-1 primary: 13; LYPLA1 inh: 3; PREPL inhibitor: 8; LYPLA2 confirm: 57*; LYPLA2 gel ABPP: 37

What do the screens show for `CC(=O)Nc1cccc(NC(=O)C(C)N2c3cccc4cccc(c34)S2(=O)=O)c1` (stereo not drawn)?
Fam108B inh: 2; LYPLA2 counter: -2; PME-1 primary: -6; LYPLA1 inh: -5; PREPL inhibitor: -26

What do the screens show for `COc1ccc(-n2nc(C(=O)NCC(=O)NCCC3=CCCCC3)c3ccccc3c2=O)cc1OC`?
Fam108B inh: -1; LYPLA2 counter: 0; PME-1 primary: -3; LYPLA1 inh: -2; PREPL inhibitor: 5

Results for COc1ccc(-n2c(C)cc(C(=O)Cn3nnc4ccccc4c3=O)c2C)cc1 ?
Fam108B inh: -2; LYPLA2 counter: 27*; PME-1 primary: -13; LYPLA1 inh: -1; PREPL inhibitor: -2; LYPLA2 confirm: 20

What do the screens show for `COc1ccc(NC(=O)Nc2ccon2)cc1OC`?
Fam108B inh: -2; LYPLA2 counter: 3; PME-1 primary: 3; LYPLA1 inh: 0; PREPL inhibitor: 0

What do the screens show for `O=C1NC(=S)S/C1=C\c1coc2ccc(O)cc2c1=O`?
Fam108B inh: -1; LYPLA2 counter: -4; PME-1 primary: -7; LYPLA1 inh: -6; PREPL inhibitor: -3

What do the screens show for `CN1CCN(C(=O)c2ccc(CSc3nc4ccncc4n3Cc3ccc(F)cc3)cc2)CC1`?
Fam108B inh: -3; LYPLA2 counter: 4; PME-1 primary: 0; LYPLA1 inh: 2; PREPL inhibitor: 2

Assay outcomes (PubChem BioAssay)
